Records with an inconclusive call do not appear. Activity calls are given as the source filed them. How the source made its calls, unless noted: active means hit-call score of the fitted dose curve at least 0.9, where 1 is the maximum; inconclusive means response in the unintended direction; inactive means score below 0.9.

Test [1] in a line: Tanguay_ZF_120hpf_TR_legacy: (Legacy) Oregon State University Tanguay Lab 120 Hour Post-fertilization zebrafish Assay for Touch Response (AID 2283667). In outline: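 Tropical 5D wild-type zebrafish embryos were exposed statically in sealed, foil-covered plates at 28C until 120 hpf, with 0.64% (vol/vol) final DMSO. Touch response was scored as present or absent; embryos that died were not scored.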

The nature of test [2]: CCTE_Padilla_ZF_144hpf_TERATOSCORE: (Legacy) CCTE's 144 Hour Post-fertilization zebrafish Assay Teratoscore, Padilla Lab (AID 2283679; active means hit-call score of the fitted dose curve at least 0.9, where 1 is the maximum; inactive means score below 0.9;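 on AC50: zebrafish embryos with chorions exposed by immersion from 6-8 hpf to 5 dpf with daily renewal; teratogenicity score from eye scoring of death hatching and malformations at 144 hpf; higher score means more developmental defects relative to DMSO baseline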). In outline: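 Larvae scored by eye at 144 hpf for death, hatching and malformations after a day in clean Hanks'. Before that, daily-renewed exposure at 80 uM (0.4% DMSO, 26C) from roughly 6-8 hpf through 5 dpf, 4 embryos per chemical.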
Test [3] in a line: CEETOX_H295R_MTT_cell_viability: Viability Assessment in the CeeTox HT-H295R MTT Assay (AID 2283718; active means hit-call score of the fitted dose curve at least 0.9, where 1 is the maximum; inactive means score below 0.9;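 on AC50: curve fitted both ways so AC50 may mark viability loss or gain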). In outline:
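H295R cells prestimulated 48 h with 10 uM forskolin, then exposed 48 h to test chemical (0.1% DMSO final). Viability by MTT (0.5 mg/ml, 4 h, 37 C), absorbance 570/650 nm; percent change versus DMSO, bidirectional fit.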

The nature of test [4]: Tanguay_ZF_120hpf_ActivityScore_legacy: (Legacy) Oregon State University Tanguay Lab 120 Hour Post-fertilization zebrafish Assay Score for Activity (AID 2283742).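 On AC50: static exposure from 6 hpf until 120 hpf at 28 °C.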 In outline:
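Tropical 5D wild-type zebrafish embryos, dechorionated with pronase at 4 hpf, were exposed singly from 6 hpf to 120 hpf statically at 28C in 0.64% DMSO. Malformations and mortality were scored as binary by brightfield, with the activity score combining 18 morphology components.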

Test [5] concerns Thyroperoxidase (TPO), gene 445522. In words: CCTE_Simmons_GUA_TPO: CCTE's Guaiacol Assay for Thyroperoxidase (TPO) Inhibition, Simmons Lab (AID 2283750). In outline: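 Porcine thyroid microsomes (25 ug) in 200mM potassium phosphate, preincubated 30 s at 37C with compound (8 concentrations, 5 nM–87.5 uM) and 35mM guaiacol; 1mM H2O2 starts reaction. Absorbance change at 450nm over first 80 s; loss of signal versus DMSO, three replicates.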

Test [6] deals with Luciferin 4-monooxygenase (Photinus pyralis) (UniProt P08659). In words: CCTE_Simmons_QuantiLum_inhib_2: CCTE's Firefly Luciferase Inhibition Assay, Simmons Lab (AID 2283767).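 On AC50: potency for inhibitors that lower luciferase luminescence relative to DMSO.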 In outline:
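Counter-screen for nonspecific enzyme inhibition: purified firefly luciferase incubated 30 min at 37C with chemicals up to 87.5 uM final, then luminescence measured after luciferin/dATP injection; activity fitted against DMSO baseline.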

Test [7] in a line: STM_H9_OrnithineISnorm_perc: Stemina devTOX quickPredict H9 human embryonic stem cell (hESC)-based Assay for Ornithine (ORN) Metabolite Biomarker, Normalized (AID 2283712; active means hit-call score of the fitted dose curve at least 0.9, where 1 is the maximum; inactive means score below 0.9;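 further: ornithine released into spent medium during last day measured by mass spectrometry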). In outline:
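Cells: undifferentiated H9 hESC. Dosing: 72 h, media replaced every 24 h. Sample: final 24-h conditioned media, 40% acetonitrile. Read: UPLC-HRMS ornithine area vs 13C standard, % DMSO control.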

Test [8] is described as follows: STM_H9_CystineISnorm_perc: Stemina devTOX quickPredict H9 human embryonic stem cell (hESC)-based Assay for Cystine (CYSS) Metabolite Biomarker, Normalized (AID 2283713; active means hit-call score of the fitted dose curve at least 0.9, where 1 is the maximum; inactive means score below 0.9). In outline: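 Secreted cystine was measured by UPLC-HRMS in H9 hESC medium after 72h compound exposure with 24-hourly replenishment. Values are standard-normalized areas relative to 0.1% DMSO.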

Test [9] in a line: STM_H9_OrnCyssISnorm_ratio: Stemina devTOX quickPredict H9 human embryonic stem cell (hESC)-based Assay for Ornithine (ORN):Cystine (CYSS) Ratio (AID 2283714). In outline:
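Undifferentiated H9 hESCs were exposed to compound for 72h with media and chemical replaced every 24h. Final 24-h conditioned media were deproteinized and analysed by UPLC-HRMS. ORN and CYSS peak areas were normalized to C13 internal standards and the ratio taken versus 0.1% DMSO.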

Sequence of Luciferin 4-monooxygenase (Photinus pyralis) (P08659 whole entry, looked up): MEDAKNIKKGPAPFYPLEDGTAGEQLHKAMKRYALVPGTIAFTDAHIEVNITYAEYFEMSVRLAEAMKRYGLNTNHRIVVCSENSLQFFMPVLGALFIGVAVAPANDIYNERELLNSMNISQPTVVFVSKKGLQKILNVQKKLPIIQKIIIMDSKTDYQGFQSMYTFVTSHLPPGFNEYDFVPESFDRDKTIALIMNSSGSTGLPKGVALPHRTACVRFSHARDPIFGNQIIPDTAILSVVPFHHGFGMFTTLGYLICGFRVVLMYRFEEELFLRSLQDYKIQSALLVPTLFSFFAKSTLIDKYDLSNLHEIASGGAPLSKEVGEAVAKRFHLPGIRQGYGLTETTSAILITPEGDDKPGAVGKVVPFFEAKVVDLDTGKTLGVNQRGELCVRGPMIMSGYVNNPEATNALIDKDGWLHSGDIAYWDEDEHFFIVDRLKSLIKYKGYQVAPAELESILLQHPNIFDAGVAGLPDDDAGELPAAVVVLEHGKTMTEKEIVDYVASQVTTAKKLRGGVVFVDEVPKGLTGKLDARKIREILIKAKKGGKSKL

Take `O=C(NS(=O)(=O)/C=C/c1ccccc1)c1ccc(F)cc1Cl`: the call in test [1], in [2] and in [4] was inactive. Also, the AC50 in test [3] was 11.2 µM (active).
Take `Cc1ccc(N)cc1O`: the call in [1], in test [2], in test [3] and in [4] was inactive. The AC50 in test [5] was 3.61 µM (active); in [6], 17.4 µM (active).
Turning to `Cn1c(=O)cc(Oc2ccc(F)cc2F)c2cnc(NCC(C)(C)O)nc21`, the compound was classed as inactive in test [1], in test [2], in [7], in [8], in [9] and in test [3]. In [4], the compound was called inactive.
Regarding `CC1(C)C(=O)N(Br)C(=O)N1Br`, the outcome in [1], in test [2] and in test [4] was inactive.
Take `CCCCCCCCCCCCc1ccccc1`: the result in test [1], in test [2], in test [7], in test [8] and in test [4] was inactive.
In the case of `COC(=O)CC(=O)OC`, the outcome in test [1], in [2] and in test [4] was inactive.
As to `On1ccccc1=S`, the compound was called inactive in [1] and in test [4]. In addition, the AC50 in test [2] was 27.7 µM (active); in [7], 8.49 µM (active); in test [8], 5.86 µM (active); in [9], 7.94 µM (active); in [5], 85.9 µM (active); in [6] it was 9 µM (active).
For `CCc1cc(SCc2sc(-c3ccc(C(F)(F)F)cc3)nc2CN2CCN(c3ccc(OC)cc3)CC2)ccc1OCC(=O)O`, the compound was called inactive in [1]. The AC50 is 5.47 µM (active) in test [2] and 61.5 µM (active) in test [4].
For `COCCOCCOCCOC`, the outcome in test [1], in test [2], in test [7], in test [8], in test [9] and in test [4] was inactive.
With `CC(C)CCO`, the result in test [1], in [2], in [7] and in [4] was inactive. Further, the AC50 in test [8] is 0.118 µM (active).
`Oc1ccc2c(c1)-c1ccccc1C2`: the AC50 is 32.1 µM (active) in [1], 32.9 µM (active) in [2], 32.8 µM (active) in test [3] and 46.6 µM (active) in test [4]. Also, the outcome in test [6] was inactive.
As for `C=CCCCCCCCCC(=O)O`, the result in test [1], in test [3] and in test [4] was inactive. Besides, the AC50 in [2] is 60.1 µM (active).
Take `COc1ccc2sc(C(=O)Nc3nnn[nH]3)c(OC(C)C)c2c1`: the call in [1] and in [4] was inactive. The AC50 is 34.4 µM (active) in [2], 1.33 µM (active) in test [7], 1.65 µM (active) in test [8] and 1.52 µM (active) in [9].

The values are drawn from PubChem BioAssay (EPA / NIEHS).
